Assay outcomes (PubChem BioAssay)
This is one part of a sample in which hits are shown more often than they occur.
VACV Venus inh – qHTS for Stage-Specific Inhibitors of Vaccinia Orthopoxvirus: Venus Reporter Primary qHTS; Vaccinia virus Venus reporter expression, fluorescence; Potency, µM (top dose mostly 36.5 µM), without a hit: top-dose activity change, negative = inhibition, usual class: inhibitors; 330,000 tested, 0.46% active; calls by dose curve; tested in A549 cells; note: potency is the fitted concentration of half-maximal effect; % is set by controls: 0 for no effect and ±100 for the full control effect; nearly all actives have a fitted effect of over 30% in size
LASV entry inh – qHTS for Inhibitors of binding or entry into cells for Lassa Virus; Potency, µM (doses to about 37.9 µM), for the others: at the top dose activity change, negative = inhibition, hits mostly inhibitors; AID 540256, 2011; 300,000 tested, 1.2% active; Lassa virus pseudotype entry inhibition, cell reporter; calls by dose curve; tested in HEK293 cells; note: potency is the fitted concentration of half-maximal effect; % is set by controls: 0 for no effect and ±100 for the full control effect; nearly all actives have a fitted effect of over 50% in size
Shiga inhibitor – A qHTS for Small Molecule Inhibitors of Shiga Toxin. Vero cells, Shiga toxin protein synthesis inhibition reporter. inhibition, % at 38.7 µM. 290,000 tested, 9.2% active; in the data active = inhibition mostly above about 28%, no sharp cut-off; inactive = mostly below about 43%; note: 0% is about no effect
Cycloheximide cs – Cycloheximide Counterscreen for Small Molecule Inhibitors of Shiga Toxin | cell reporter, cycloheximide protein synthesis inhibition counterscreen | max response, % | 300,000 tested, 12% active | AID 2314, 2010; in the data active = max response mostly above about 13%, no sharp cut-off; inactive = mostly below about 14%; note: read at 38.3 µM for the half of the compounds with a filed dose; 0% is about no effect
VACV mCherry inh – qHTS for Stage-Specific Inhibitors of Vaccinia Orthopoxvirus: mCherry Reporter Primary qHTS; Vaccinia virus mCherry reporter infection, fluorescence; Potency, µM (doses to about 36.5 µM), inactives show at the highest dose activity change, negative = inhibition, usual class: inhibitors; 310,000 tested, 0.63% active; AID 720579, 2013; calls by dose curve; tested in A549 cells; note: potency is the fitted concentration of half-maximal effect; % is set by controls: 0 for no effect and ±100 for the full control effect; nearly all actives have a fitted effect of over 35% in size
Marburg entry inh – qHTS for inhibitors of binding or entry into cells for Marburg Virus; 300,000 tested, 1.8% active; AID 540276, 2011; Potency, µM (doses to about 37.8 µM), without a hit: at the highest dose activity change, negative = inhibition, hits mostly inhibitors; Marburg virus pseudotyped entry inhibition, cell reporter; calls by dose curve; tested in HEK293 cells; note: potency is the fitted concentration of half-maximal effect; % is set by controls: 0 for no effect and ±100 for the full control effect
An asterisk follows results filed as active; i = inactive; ? = inconclusive; / = no result given; [ ] = dose if it differs, or a comment.

SMILES | VACV Venus inh | LASV entry inh | Shiga inhibitor | Cycloheximide cs | VACV mCherry inh | Marburg entry inh
CCCC(=O)Nc1cc(C(=O)N(C)CC(OC)OC)ccc1S(=O)(=O)c1ccc(C)cc1 | / | / | -6.9 | -4.0 | / | /
N#Cc1ccc(OCC(=O)NC2=NCCS2)cc1 | -4.4% | -16.6% | 51.1 | 23.0 | -11.4% | ?
O=C(c1ccc(O)cc1)c1ccc(C(=O)c2ccc(O)cc2)cc1 | -27.8% | ? | 2.8 | 6.8 | ? | ?
CC1(C)CC(=O)C2=C(C1)c1c(ccc3ccccc13)NC2c1ccc(C(=O)O)cc1 (configuration not stated) | -7.2% | -7.8%[46.1 µM] | 22.4 | 14.3 | -4.5% | -3.4%[46.1 µM]
Cc1ccc(S(=O)(=O)N2CCN(C(=O)c3c(C)nn(-c4ccccc4)c3Cl)CC2)cc1 | -13.9% | ? | -8.0 | 9.6 | -3.0% | -26.6%
COc1ccc2c(-c3ccccc3)cc(SCC(N)=O)nc2c1 | 3.0% | ? | -6.0 | -1.6 | -2.2% | 5.62µM*
CNc1ccc(/C=C/c2ccnc3ccccc23)cc1 | 12.4% | / | / | / | -22.4% | /
CCC(=O)Nc1cc(C(=O)OCC(=O)c2ccccc2Cl)ccc1C | / | 8.4% | 105.6* | 44.8* | / | 21.3%
CC(C)Cn1cnc2c(c(-c3ccccc3)c(-c3ccccc3)n2Cc2ccco2)c1=N | ? | 6.31µM* | -5.9 | -3.9 | ? | 2.82µM*
CN(C)CCCNc1cc(C(C)(C)C)nc2c(-c3ccccc3)cnn12 | -24.4% | ? | 61.4* | 46.7* | -21.4% | ?
O=C(Cc1cccc2ccccc12)NC(NC(=S)Nc1ccccc1Cl)C(Cl)(Cl)Cl (configuration not stated) | -22.2% | ? | -15.6 | -3.3 | -15.3% | 5.62µM*
O=C(c1ccc(-n2ccnc2)cc1)N1CCCC(CO)(Cc2cccc(Cl)c2)C1 (configuration not stated) | / | / | -4.7 | -4.3 | / | /
CC1CCCN(CCCNC(=O)c2ccc3c(c2)N(Cc2cccc(Cl)c2)C(=O)c2ccccc2S3(=O)=O)C1 (configuration not stated) | -19.8% | ? | / | / | -15.9% | /
Cc1cccc(OCC(=O)NCc2ccc(F)cc2)c1 | / | / | / | -2.1 | / | /
O=C(CSCc1c(F)cccc1F)Nc1ccccc1 | -2.6% | -3.3%[46.1 µM] | 115.6* | 53.6* | i | ?
CCC(=O)Nc1ccc(NC(=S)NC(=O)/C=C/c2ccco2)cc1 | -21.1% | -13.7%[46.1 µM] | / | -2.7 | -6.9% | ?
COC(=O)c1sc(NC(=O)c2oc3ccccc3c2C)nc1C | 2.2% | ? | 37.6* | 28.1* | / | 0.4%
O=C(Nc1ccc(C(F)(F)F)cc1)c1ccccc1 | -15.6% | / | / | / | 9.5% | /
C#CCn1c(S(=O)(=O)Cc2ccc(OC)cc2)nc(-c2ccccc2)c1-c1ccccc1 | -14.6% | ? | -18.9 | 3.1 | ? | 4.11µM*
O=C(c1cccc(S(=O)(=O)N2CCN(c3ccc(F)cc3)CC2)c1)N1CCCC(C(F)(F)F)C1 (configuration not stated) | -27.5% | ? | / | / | ? | 7.94µM*
COc1ccc(CNC(=O)C[C@H]2C(=O)N(CCc3ccccc3)C[C@@H]2Cc2ccccc2)cc1 | ? | / | -2.4 | -1.9 | -20.7% | /
COc1ccc(OCCCC(=O)Nc2ccc3c(c2)OCO3)cc1 | / | 26.6% | 16.8 | 0.8 | / | -16.9%
O=Cc1c[nH]c2ccc(C(=O)c3ccccc3)cc12 | -5.6% | -18.8% | / | 32.4* | -20.0% | ?
C=CCn1c(SCC(=O)Nc2ccccc2-c2ccccc2)nc2cc(C(=O)O)ccc2c1=O | / | / | 21.5 | 1.2 | / | /
COc1ccc2c(CC(=O)NNC(=O)c3cccs3)coc2c1 | -13.8% | -13.5%[46.1 µM] | / | / | -22.9% | 10.5%
SMILES | VACV Venus inh | LASV entry inh | Shiga inhibitor | Cycloheximide cs | VACV mCherry inh | Marburg entry inh
O=C(Nc1cccs1)Nc1ccccc1Cl | -25.6% | -21.0% | 77.8* | 75.3* | / | -11.7%
COC(=O)c1ccccc1NC(=O)c1ccc(-c2ccc(Br)cc2)o1 | 1.6% | 10.4% | 8.4 | 9.1 | / | 0.0%
Cc1cc(NC(=O)c2cccs2)cc(-c2nc3cc(Cl)ccc3o2)c1O | -5.7% | 1.3%[46.1 µM] | / | / | -6.6% | -10.2%[46.1 µM]
CC(=O)Nc1ccc(Oc2nc(-c3ccccn3)nc3ccccc23)cc1 | ? | ? | 53.8* | 57.7* | -12.6% | ?
Cc1ccccc1S(=O)(=O)Nc1nc2ccccc2nc1Cl | -7.6% | 19.2%[46.1 µM] | 26.1 | 1.5 | i | 25.0%[46.1 µM]
C/C(=N/NS(=O)(=O)c1cccc([N+](=O)[O-])c1)c1ccc2c(c1)OCO2 | -4.3% | 16.7%[46.1 µM] | 4.1 | 4.5 | i | -3.8%[46.1 µM]
CCN(CC)c1ccc(/C=N/Nc2nc3ccccc3[nH]2)c(O)c1 | ? | 6.31µM* | 100.3* | 52.5* | / | 3.98µM*
O=C(N/N=C/c1ccco1)C1CC1c1ccccc1 (configuration not stated) | -3.6% | 18.4µM* | -4.2 | -4.0 | -6.4% | 27.1%
CN(CC(=O)Nc1ccc2c(c1)CCC2)CC(=O)Nc1ccccc1Br | / | -8.7% | -15.9 | -0.9 | / | -24.9%
O=C(CCCc1nc2ccccc2s1)Nc1ccccc1 | -2.1% | -7.6%[46.1 µM] | 23.9 | 23.7 | -0.2% | 16.0%[46.1 µM]
Cc1ccc(OCCCCCN2CCOCC2)cc1 | -10.0% | -4.2% | 8.0 | -1.3 | i | 13.9%
CCCC(=O)Nc1cccc(-c2nc3ccccc3o2)c1 | -6.1% | -11.9% | 33.3 | 25.9* | -9.8% | 6.5%[46.1 µM]
C=CCOCCC=C1c2ccccc2[C@@H](OC)[C@@H]1C | / | / | / | / | / | -8.2%[14.2 µM]
Cc1nnc(N2C(=O)C(O)=C(C(=O)c3ccco3)C2c2cccc3ccccc23)s1 (configuration not stated) | -7.9% | 10.5%[46.1 µM] | 36.7* | 1.0 | -10.8% | -2.9%[46.1 µM]
Cc1cc(NS(=O)(=O)c2ccc(NC(=O)c3c(F)c(F)c(F)c(F)c3F)cc2)nc(C)n1 | ? | -0.3% | -19.0 | -2.0 | 28.2µM* | 13.4%
C(=C\c1nccc2c1[nH]c1ccccc12)/c1ccccc1 | ? | / | 85.0* | 32.9* | -23.6% | /
Cc1ccc(NC(=S)N(Cc2cccs2)Cc2cc3cc(C)ccc3[nH]c2=O)cc1 | -8.2% | 7.08µM* | -9.9 | -3.1 | i | 4.47µM*
CC(C)(C)[C@@H]1C=C(C(=O)Nc2ccccc2)O[C@H](OCc2ccc(CO)cc2)C1 | -15.1% | / | 49.6 | 26.2* | i | /
CCOC(=O)c1[nH]c(C)c(C(=O)c2ccc(C)cc2)c1C | -22.5% | -36.5%[14.3 µM] | 36.7 | 27.1 | ? | ?
O=C(O)c1ccc(NC2=C/C(=N/S(=O)(=O)c3cccs3)c3ccccc3C2=O)cc1 | 7.9% | / | / | / | -6.2% | /
CCOC(=O)c1c(C)[nH]c(C(=O)OCc2ccccc2F)c1C | -14.6% | 10µM* | 115.5* | 49.7* | -14.2% | ?
CN(C)/C=C1\C(=O)Nc2ccccc21 | 0.0% | 2.0% | 24.2 | 8.6 | -2.6% | 29.3%
Fc1cc(F)c2nc(N3CCCC3)sc2c1 | -5.5% | 2.6% | 150.4* | 29.3* | i | 2.7%[46.1 µM]
C/C(=N\OCC(=O)NC(C)C)c1cccs1 | / | / | -4.3 | 11.8 | / | /
